# Data taken from PubChem BioAssay (EPA / NIEHS).
# “And” between values parts separate entries of the source, which are not always exact repeats. Equal entries are not always repeated. More than one record can exist for a structure, and the calls need not agree. The source made the active and inactive calls. How the source made its calls: active means hit-call score of the fitted dose curve at least 0.9, where 1 is the maximum; inactive means score below 0.9.
# What was measured:
# [1] = read-out: Macrophage colony-stimulating factor (MCSF), CSF1 (gene 1435); test: BSK_LPS_MCSF: BioMAP Diversity Plus: LPS Assay for Macrophage colony-stimulating factor (MCSF) Biomarker Activity (AID 2283083); conditions: primary human HUVEC with PBMC; actives raise or lower the signal
# Method in brief: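 ELISA readout of M-CSF after 24 h compound exposure in a human endothelial/PBMC co-culture. Activity, in either direction, is fitted relative to DMSO vehicle.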
# [2] = read-out: Tissue Factor, F3 (gene 2152); test: BSK_LPS_TissueFactor: BioMAP Diversity Plus: LPS Assay for Tissue Factor Biomarker Activity (AID 2283084); conditions: primary human HUVEC with PBMC; actives raise or lower the signal
# Method in brief: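 ELISA signal for cell-surface Tissue Factor (CD142) was read 24 h after compound dosing of an LPS-stimulated human endothelial–PBMC primary co-culture. Gain or loss of signal was scored relative to DMSO.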
# [3] = read-out: Tumor necrosis factor (Homo sapiens) (UniProt P01375); test: BSK_LPS_TNFa: BioMAP Diversity Plus: LPS Assay for Tumour Necrosis Factor alpha (TNFa) Biomarker Activity (AID 2283085); conditions: primary human HUVEC with PBMC; actives raise or lower the signal;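 on AC50: TNFa protein level quantified by ELISA in the co-culture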
# Method in brief: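 HUVEC/PBMC co-culture, LPS-stimulated; 24 h post-dose; TNFa by ELISA; gain or loss of signal fitted bidirectionally vs DMSO baseline.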
# [4] = read-out: Vascular cell adhesion molecule 1 (VCAM1), VCAM1 (gene 7412); test: BSK_LPS_VCAM1: BioMAP Diversity Plus: LPS Assay for Vascular cell adhesion molecule 1 (VCAM1) Biomarker Activity (AID 2283086); conditions: primary human HUVEC with PBMC; actives raise or lower the signal
# Method in brief: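 ELISA read-out of VCAM-1 at 24 h post-dosing in an LPS-driven HUVEC/PBMC primary human co-culture; gain or loss of signal fitted bidirectionally against DMSO baseline. Cytotoxicity tracked in parallel cultures by SRB total-protein staining.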
# [5] = read-out: CD38, CD38 (gene 952); test: BSK_SAg_CD38: BioMAP Diversity Plus: SAg Assay for CD38 Biomarker Activity (AID 2283087); conditions: primary human HUVEC with PBMC; actives raise or lower the signal
# Method in brief: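 Measures CD38 on a human endothelial/PBMC co-culture driven by SEB and TSST-1, 24 h after compound exposure, using ELISA with fluorescence detection; DMSO defines baseline for bidirectional curve fitting.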
# [6] = read-out: CD40, CD40 (gene 958); test: BSK_SAg_CD40: BioMAP Diversity Plus: SAg Assay for CD40 Biomarker Activity (AID 2283088); conditions: primary human HUVEC with PBMC; actives raise or lower the signal
# Method in brief: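 Compounds were dosed onto a human primary endothelial–PBMC co-culture, and after 24 h CD40 was quantified by ELISA using a fluorescence signal. Activity in either direction was fitted relative to DMSO.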
# [7] = read-out: CD69, CD69 (gene 969); test: BSK_SAg_CD69: BioMAP Diversity Plus: SAg Assay for CD69 Biomarker Activity (AID 2283089); conditions: primary human HUVEC with PBMC; actives raise or lower the signal;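 on AC50: cell surface CD69 protein quantified by ELISA with fluorescence detection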
# Method in brief: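 Primary human vascular co-culture (umbilical vein endothelium with peripheral blood mononuclear cells) exposed to test chemical for 24 h. CD69 levels quantified by fluorescence ELISA; DMSO served as negative control for bidirectional fitting.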
# [8] = read-out: Monocyte Chemoattractant Protein-1 (MCP1), CCL2 (gene 6347); test: BSK_SAg_MCP1: BioMAP Diversity Plus: SAg Assay for Monocyte Chemoattractant Protein-1 (MCP1) Biomarker Activity (AID 2283090); conditions: primary human HUVEC with PBMC; actives raise or lower the signal
# Method in brief: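 Values derive from bidirectional fitting of ELISA-measured MCP1 against DMSO controls. Readings were taken 24 h after dosing human vascular endothelial cells co-cultured with peripheral blood mononuclear cells under superantigen stimulation.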
# [9] = read-out: E-selectin (Homo sapiens) (UniProt P16581); test: BSK_SAg_Eselectin: BioMAP Diversity Plus: SAg Assay for Eselectin Biomarker Activity (AID 2283091); conditions: primary human HUVEC with PBMC; actives raise or lower the signal
# Method in brief: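 Co-culture: HUVEC + PBMC. Dose compound; 24 h. ELISA for E-selectin. Bidirectional fit vs DMSO.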
# [10] = read-out: Monokine induced gamma interferon (MIG), CXCL9 (gene 4283); test: BSK_SAg_MIG: BioMAP Diversity Plus: SAg Assay for Monokine induced gamma interferon (MIG) Biomarker Activity (AID 2283092); conditions: primary human HUVEC with PBMC; actives raise or lower the signal
# Method in brief: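 Endothelial cells and PBMC were co-cultured, exposed to test chemicals, and sampled 24 h later. MIG was measured by ELISA, and responses were fitted in both directions relative to DMSO.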
# [11] = BSK_SAg_PBMCCytotoxicity: PBMC Cytotoxicity Assessment in the BioMAP Diversity Plus: SAg Assay (AID 2283093); conditions: primary human HUVEC with PBMC;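 further: fitted both ways against DMSO so a hit may be loss or gain of signal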;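 on AC50: PBMC superantigen activated with SEB plus TSST-1 one hour after compound addition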
# Method in brief: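 PBMC viability by Alamar Blue reduction, fluorescence read at 546/580 nm after 6 h dye exposure. Cells were dosed 1 h before SEB plus TSST-1 activation (20 ng/mL final each), then held 90 h; endothelial/PBMC human co-culture.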
# [12] = read-out: Interleukin-8 (IL8), CXCL8 (gene 3576); test: BSK_SAg_IL8: BioMAP Diversity Plus: SAg Assay for Interleukin-8 (IL8) Biomarker Activity (AID 2283094); conditions: primary human HUVEC with PBMC; actives raise or lower the signal
# Method in brief: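 HUVEC/PBMC co-culture, 24 h post-dose; IL-8 by ELISA. Gain or loss of signal fitted bidirectionally vs DMSO baseline.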
# [13] = BSK_SAg_Proliferation: Cell Proliferation Assessment in the BioMAP Diversity Plus: SAg Assay (AID 2283095); conditions: primary human HUVEC with PBMC;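 further: relative cell number as total protein by SRB absorbance in sub-confluent culture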
# Method in brief: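 HUVEC/PBMC co-culture, 96-well. TCA-fixed (10%), 0.1% SRB stain, A560 at 96 h. Protein content used as viability readout; bidirectional fitting vs DMSO control.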
# [14] = BSK_SAg_SRB: Viability Assessment in the BioMAP Diversity Plus: SAg Assay (AID 2283096); conditions: primary human HUVEC with PBMC;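 further: cells read one day after compound addition; hits may be either gain or loss of signal compared with DMSO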
# Method in brief: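 Compounds were added to a human vascular co-culture of umbilical vein endothelium and PBMC. After 24 h, parallel cultures were fixed with 10% TCA, stained with 0.1% sulforhodamine B and read at 560 nm. Gain or loss of signal was fitted relative to DMSO.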
# Tumor necrosis factor (Homo sapiens), sequence (P01375 whole entry, looked up): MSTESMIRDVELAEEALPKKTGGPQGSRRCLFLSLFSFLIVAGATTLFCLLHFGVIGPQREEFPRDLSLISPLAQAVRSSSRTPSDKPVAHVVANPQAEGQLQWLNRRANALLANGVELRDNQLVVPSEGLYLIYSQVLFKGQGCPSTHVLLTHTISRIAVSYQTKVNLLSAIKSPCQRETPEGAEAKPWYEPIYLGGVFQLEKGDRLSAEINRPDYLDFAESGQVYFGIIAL
# E-selectin (Homo sapiens), sequence (P16581 whole entry, looked up): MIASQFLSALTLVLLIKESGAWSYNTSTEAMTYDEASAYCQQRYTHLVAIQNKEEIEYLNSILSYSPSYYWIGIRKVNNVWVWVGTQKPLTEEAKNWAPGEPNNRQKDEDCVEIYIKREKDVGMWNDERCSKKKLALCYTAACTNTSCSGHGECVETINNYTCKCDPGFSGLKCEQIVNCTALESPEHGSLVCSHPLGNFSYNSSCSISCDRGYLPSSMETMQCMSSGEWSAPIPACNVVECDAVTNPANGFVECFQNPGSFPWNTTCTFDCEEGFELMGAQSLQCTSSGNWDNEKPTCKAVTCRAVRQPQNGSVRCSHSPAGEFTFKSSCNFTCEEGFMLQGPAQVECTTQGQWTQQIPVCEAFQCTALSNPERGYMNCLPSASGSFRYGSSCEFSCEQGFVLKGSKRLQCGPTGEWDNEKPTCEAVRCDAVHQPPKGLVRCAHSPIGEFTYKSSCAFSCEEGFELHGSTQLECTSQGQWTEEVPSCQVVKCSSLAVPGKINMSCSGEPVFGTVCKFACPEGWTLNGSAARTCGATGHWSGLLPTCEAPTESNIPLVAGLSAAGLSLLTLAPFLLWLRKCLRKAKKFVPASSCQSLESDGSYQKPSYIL
compound,measurement,setting,value
CCOC(=O)CN[C@@H](C(=O)N1CC[C@H]1C(=O)NCc1ccc(/C(N)=N/O)cc1)C1CCCCC1,outcome,[1],inactive
same,outcome,[2],inactive
same,outcome,[3],inactive
same,outcome,[4],inactive
same,outcome,[5],inactive
same,outcome,[6],inactive
same,outcome,[7],inactive
same,outcome,[8],inactive
same,outcome,[9],inactive
same,outcome,[10],inactive
same,outcome,[11],inactive
same,outcome,[12],inactive
same,outcome,[13],inactive
same,outcome,[14],inactive
CC(C)(C)c1ccc(O)c(O)c1,AC50,[1],29.2 µM (active)
same,AC50,[2],20 µM (active)
same,AC50,[3],32.8 µM (active)
same,AC50,[4],24 µM (active)
same,AC50,[5],28.5 µM (active)
same,AC50,[6],27.3 µM (active)
same,AC50,[7],20 µM (active)
same,AC50,[8],30.6 µM (active)
same,AC50,[9],19.2 µM (active)
same,AC50,[10],34.8 µM (active)
same,AC50,[11],3.06 µM (active)
same,AC50,[12],20 µM (active)
same,AC50,[13],2.68 µM (active)
same,AC50,[14],29.1 µM (active)
CCCCC(CC)C(=O)O (centres undefined),outcome,[1],inactive
same,outcome,[2],inactive
same,outcome,[3],inactive
same,outcome,[4],inactive
same,outcome,[5],inactive
same,outcome,[6],inactive
same,outcome,[7],inactive
same,outcome,[8],inactive
same,outcome,[9],inactive
same,outcome,[10],inactive
same,outcome,[11],inactive
same,outcome,[12],inactive
same,outcome,[13],inactive
same,outcome,[14],inactive
OCC(CO)(CBr)CBr,outcome,[1],inactive
same,outcome,[2],inactive
same,outcome,[3],inactive
same,outcome,[4],inactive
same,outcome,[5],inactive
same,outcome,[6],inactive
same,outcome,[7],inactive
same,outcome,[8],inactive
same,outcome,[9],inactive
same,outcome,[10],inactive
same,outcome,[11],inactive
same,outcome,[12],inactive
same,outcome,[13],inactive
same,outcome,[14],inactive
C=CC(=C)CC/C=C(\C)CCC=C(C)C,outcome,[1],inactive
same,outcome,[2],inactive
same,outcome,[3],inactive
same,outcome,[4],inactive
same,outcome,[5],inactive
same,outcome,[6],inactive
same,outcome,[7],inactive
same,AC50,[8],0.042 µM (active)
same,outcome,[9],inactive
same,outcome,[10],inactive
same,outcome,[11],inactive
same,outcome,[12],inactive
same,outcome,[13],inactive
same,outcome,[14],inactive
COC1=CC(=O)C[C@@H](C)[C@]12Oc1c(Cl)c(OC)cc(OC)c1C2=O,outcome,[1],inactive
same,outcome,[2],inactive
same,outcome,[3],inactive
same,outcome,[4],inactive
same,outcome,[5],inactive
same,outcome,[6],inactive
same,outcome,[7],inactive
same,outcome,[8],inactive
same,outcome,[9],inactive
same,outcome,[10],inactive
same,outcome,[11],inactive
same,outcome,[12],inactive
same,outcome,[13],inactive
same,outcome,[14],inactive
COc1cc(OC)nc(NC(=O)NS(=O)(=O)Nc2ccccc2C(=O)N(C)C)n1,outcome,[1],inactive
same,outcome,[2],inactive
same,outcome,[3],inactive
same,outcome,[4],inactive
same,outcome,[5],inactive
same,outcome,[6],inactive
same,outcome,[7],inactive
same,outcome,[8],inactive
same,outcome,[9],inactive
same,outcome,[10],inactive
same,outcome,[11],inactive
same,outcome,[12],inactive
same,outcome,[13],inactive
same,outcome,[14],inactive
O=C1c2ccc(O)c(O)c2C(=O)c2c(O)ccc(O)c21,outcome,[1],inactive
same,outcome,[2],inactive
same,outcome,[3],inactive
same,outcome,[4],inactive
same,outcome,[5],inactive
same,outcome,[6],inactive
same,outcome,[7],inactive
same,outcome,[8],inactive
same,outcome,[9],inactive
same,outcome,[10],inactive
same,outcome,[11],inactive
same,outcome,[12],inactive
same,outcome,[13],inactive
same,outcome,[14],inactive
O=C(NO)c1ccccc1,outcome,[1],inactive
same,outcome,[2],inactive
same,outcome,[3],inactive
same,outcome,[4],inactive
same,outcome,[5],inactive
same,outcome,[6],inactive
same,outcome,[7],inactive
same,outcome,[8],inactive
same,outcome,[9],inactive
same,outcome,[10],inactive
same,outcome,[11],inactive
same,outcome,[12],inactive
same,outcome,[13],inactive
same,outcome,[14],inactive
CC[N+](CC)(CC)Cc1ccccc1,outcome,[1],inactive
same,outcome,[2],inactive
same,outcome,[3],inactive
same,outcome,[4],inactive
same,outcome,[5],inactive
same,outcome,[6],inactive
same,outcome,[7],inactive
same,outcome,[8],inactive
same,outcome,[9],inactive
same,outcome,[10],inactive
same,outcome,[11],inactive
same,outcome,[12],inactive
same,outcome,[13],inactive
same,outcome,[14],inactive
O=C1NS(=O)(=O)c2ccccc21,outcome,[1],inactive
same,outcome,[2],inactive
same,outcome,[3],inactive
same,outcome,[4],inactive
same,outcome,[5],inactive
same,outcome,[6],inactive
same,outcome,[7],inactive
same,outcome,[8],inactive
same,outcome,[9],inactive
same,outcome,[10],inactive
same,outcome,[11],inactive
same,outcome,[12],inactive
same,outcome,[13],inactive
same,outcome,[14],inactive
Oc1c(Cl)cc(Cl)cc1Sc1cc(Cl)cc(Cl)c1O,AC50,[1],26.3 µM (active)
same,AC50,[2],34 µM (active) and 33.6 µM (active)
same,AC50,[3],29.9 µM (active) and 30 µM (active)
same,AC50,[4],32.9 µM (active) and 30.9 µM (active)
same,AC50,[5],9.47 µM (active) and 9.95 µM (active)
same,AC50,[6],13.8 µM (active) and 9.99 µM (active)
same,AC50,[7],13.2 µM (active) and 16.2 µM (active)
same,AC50,[8],8.87 µM (active) and 5.21 µM (active)
same,AC50,[9],8.08 µM (active) and 7.11 µM (active)
same,AC50,[10],12.4 µM (active) and 12 µM (active)
same,AC50,[11],29.1 µM (active) and 30 µM (active)
same,AC50,[12],4.54 µM (active) and 5.28 µM (active)
same,AC50,[13],5.29 µM (active) and 5.92 µM (active)
same,AC50,[14],23.8 µM (active) and 17.2 µM (active)
CCCCCCCCCCCC,outcome,[1],inactive
same,AC50,[2],16.7 µM (active)
same,outcome,[2],inactive
same,AC50,[3],28.7 µM (active) and 20.7 µM (active)
same,AC50,[4],33 µM (active) and 31 µM (active)
same,outcome,[5],inactive
same,outcome,[6],inactive
same,outcome,[7],inactive
same,outcome,[8],inactive
same,outcome,[9],inactive
same,outcome,[10],inactive
same,outcome,[11],inactive
same,outcome,[12],inactive
same,AC50,[13],36.6 µM (active)
same,outcome,[13],inactive
same,outcome,[14],inactive
